# Results published in ChEMBL document CHEMBL1961873, “Compounds: GSK PKIS; Assays: Nanosyn kinase panel” (2012).
# Key:
# [1] = molecular target: Mitogen-activated protein kinase kinase kinase kinase 4 (Homo sapiens) (UniProt O95819); details: at 1 µM;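 also: reported figure is an averaged inhibition value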
# [2] = molecular target: Dual specificity mitogen-activated protein kinase kinase 1 (Homo sapiens) (UniProt Q02750); details: at 0.1 µM
# [3] = molecular target: Dual specificity mitogen-activated protein kinase kinase 1 (Homo sapiens) (UniProt Q02750); details: at 1 µM
# [4] = molecular target: Misshapen-like kinase 1 (Homo sapiens) (UniProt Q8N4C8); details: at 0.1 µM
# [5] = molecular target: Misshapen-like kinase 1 (Homo sapiens) (UniProt Q8N4C8); details: at 1 µM
# [6] = molecular target: T1, Serine/threonine-protein kinase 4 (Homo sapiens) (UniProt Q13043); details: at 0.1 µM
# T1 sequence (whole entry): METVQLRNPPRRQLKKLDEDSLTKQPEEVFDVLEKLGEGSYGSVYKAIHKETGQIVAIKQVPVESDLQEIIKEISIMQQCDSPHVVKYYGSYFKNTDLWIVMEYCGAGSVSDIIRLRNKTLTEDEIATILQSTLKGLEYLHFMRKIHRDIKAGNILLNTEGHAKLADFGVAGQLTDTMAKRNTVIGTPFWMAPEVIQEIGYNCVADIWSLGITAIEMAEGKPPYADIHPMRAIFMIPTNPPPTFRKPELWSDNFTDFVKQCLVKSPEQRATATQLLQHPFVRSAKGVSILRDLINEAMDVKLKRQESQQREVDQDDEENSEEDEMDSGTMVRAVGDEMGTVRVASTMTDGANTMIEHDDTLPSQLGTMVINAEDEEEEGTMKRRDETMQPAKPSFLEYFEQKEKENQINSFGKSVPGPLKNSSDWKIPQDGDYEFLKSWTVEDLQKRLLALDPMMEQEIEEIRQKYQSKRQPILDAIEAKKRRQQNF
# [7] = molecular target: T1, Serine/threonine-protein kinase 4 (Homo sapiens); details: at 1 µM
# [8] = molecular target: T2, Serine/threonine-protein kinase 3 (Homo sapiens) (UniProt Q13188); details: at 0.1 µM
# T2 sequence (whole entry): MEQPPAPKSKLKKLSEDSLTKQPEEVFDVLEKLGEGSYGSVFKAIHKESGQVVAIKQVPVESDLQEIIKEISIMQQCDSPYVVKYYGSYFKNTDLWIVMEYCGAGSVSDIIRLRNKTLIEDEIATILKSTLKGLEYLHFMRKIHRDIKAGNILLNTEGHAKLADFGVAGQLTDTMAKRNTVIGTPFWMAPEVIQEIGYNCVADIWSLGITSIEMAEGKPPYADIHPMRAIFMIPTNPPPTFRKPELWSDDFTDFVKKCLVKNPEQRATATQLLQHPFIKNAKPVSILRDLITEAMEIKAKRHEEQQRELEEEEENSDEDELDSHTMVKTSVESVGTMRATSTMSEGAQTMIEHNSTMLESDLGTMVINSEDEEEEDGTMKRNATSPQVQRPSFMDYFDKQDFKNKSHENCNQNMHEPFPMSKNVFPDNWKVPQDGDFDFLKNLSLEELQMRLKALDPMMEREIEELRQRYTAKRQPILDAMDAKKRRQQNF
# [9] = molecular target: T2, Serine/threonine-protein kinase 3 (Homo sapiens); details: at 1 µM
# [10] = molecular target: Serine/threonine-protein kinase 26 (Homo sapiens) (UniProt Q9P289); details: at 0.1 µM
# Serine/threonine-protein kinase 26 (Homo sapiens), sequence (Q9P289 2-416 limits assumed): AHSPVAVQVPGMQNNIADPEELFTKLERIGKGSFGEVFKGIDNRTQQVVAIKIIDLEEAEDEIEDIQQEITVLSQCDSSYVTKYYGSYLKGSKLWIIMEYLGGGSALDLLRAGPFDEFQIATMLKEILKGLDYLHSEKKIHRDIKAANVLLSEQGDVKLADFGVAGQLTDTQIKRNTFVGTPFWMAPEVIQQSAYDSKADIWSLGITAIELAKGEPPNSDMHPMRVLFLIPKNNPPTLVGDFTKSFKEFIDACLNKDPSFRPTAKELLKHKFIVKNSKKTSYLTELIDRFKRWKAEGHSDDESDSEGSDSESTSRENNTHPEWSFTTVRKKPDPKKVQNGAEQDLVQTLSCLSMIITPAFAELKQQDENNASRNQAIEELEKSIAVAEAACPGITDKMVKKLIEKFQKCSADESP
# Mitogen-activated protein kinase kinase kinase kinase 4 (Homo sapiens), sequence (O95819 2-1239 limits assumed): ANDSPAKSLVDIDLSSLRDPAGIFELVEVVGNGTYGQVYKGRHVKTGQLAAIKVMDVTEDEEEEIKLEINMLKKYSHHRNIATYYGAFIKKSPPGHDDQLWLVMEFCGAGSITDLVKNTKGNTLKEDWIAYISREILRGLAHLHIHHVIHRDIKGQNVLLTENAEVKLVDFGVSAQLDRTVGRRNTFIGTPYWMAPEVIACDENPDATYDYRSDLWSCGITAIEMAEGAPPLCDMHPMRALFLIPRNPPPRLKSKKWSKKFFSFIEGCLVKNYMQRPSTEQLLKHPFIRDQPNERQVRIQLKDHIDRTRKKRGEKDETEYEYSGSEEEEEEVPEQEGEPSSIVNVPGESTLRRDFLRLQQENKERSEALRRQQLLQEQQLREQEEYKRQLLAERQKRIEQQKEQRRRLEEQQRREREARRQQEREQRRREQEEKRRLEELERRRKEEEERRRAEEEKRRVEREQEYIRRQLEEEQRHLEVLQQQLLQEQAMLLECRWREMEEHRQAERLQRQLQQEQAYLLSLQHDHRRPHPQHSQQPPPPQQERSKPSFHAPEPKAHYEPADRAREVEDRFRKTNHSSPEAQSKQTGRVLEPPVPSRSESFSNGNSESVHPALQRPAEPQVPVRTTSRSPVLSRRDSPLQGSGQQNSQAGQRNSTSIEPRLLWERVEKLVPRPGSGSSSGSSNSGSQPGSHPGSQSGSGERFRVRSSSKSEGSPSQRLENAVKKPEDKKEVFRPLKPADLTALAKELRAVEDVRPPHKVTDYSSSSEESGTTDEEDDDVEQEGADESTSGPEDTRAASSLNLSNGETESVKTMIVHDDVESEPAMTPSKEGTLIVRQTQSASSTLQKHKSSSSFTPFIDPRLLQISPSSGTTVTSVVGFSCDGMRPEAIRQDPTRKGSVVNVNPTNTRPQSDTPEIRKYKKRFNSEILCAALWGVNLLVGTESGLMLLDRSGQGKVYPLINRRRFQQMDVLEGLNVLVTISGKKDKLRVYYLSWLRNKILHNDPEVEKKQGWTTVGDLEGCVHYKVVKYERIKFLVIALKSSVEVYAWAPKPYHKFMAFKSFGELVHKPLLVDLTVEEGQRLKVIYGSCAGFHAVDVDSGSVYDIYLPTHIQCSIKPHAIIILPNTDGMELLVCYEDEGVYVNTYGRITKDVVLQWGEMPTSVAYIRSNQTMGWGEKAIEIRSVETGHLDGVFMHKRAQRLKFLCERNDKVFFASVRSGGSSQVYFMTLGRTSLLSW
# Misshapen-like kinase 1 (Homo sapiens), sequence (Q8N4C8 whole entry, looked up): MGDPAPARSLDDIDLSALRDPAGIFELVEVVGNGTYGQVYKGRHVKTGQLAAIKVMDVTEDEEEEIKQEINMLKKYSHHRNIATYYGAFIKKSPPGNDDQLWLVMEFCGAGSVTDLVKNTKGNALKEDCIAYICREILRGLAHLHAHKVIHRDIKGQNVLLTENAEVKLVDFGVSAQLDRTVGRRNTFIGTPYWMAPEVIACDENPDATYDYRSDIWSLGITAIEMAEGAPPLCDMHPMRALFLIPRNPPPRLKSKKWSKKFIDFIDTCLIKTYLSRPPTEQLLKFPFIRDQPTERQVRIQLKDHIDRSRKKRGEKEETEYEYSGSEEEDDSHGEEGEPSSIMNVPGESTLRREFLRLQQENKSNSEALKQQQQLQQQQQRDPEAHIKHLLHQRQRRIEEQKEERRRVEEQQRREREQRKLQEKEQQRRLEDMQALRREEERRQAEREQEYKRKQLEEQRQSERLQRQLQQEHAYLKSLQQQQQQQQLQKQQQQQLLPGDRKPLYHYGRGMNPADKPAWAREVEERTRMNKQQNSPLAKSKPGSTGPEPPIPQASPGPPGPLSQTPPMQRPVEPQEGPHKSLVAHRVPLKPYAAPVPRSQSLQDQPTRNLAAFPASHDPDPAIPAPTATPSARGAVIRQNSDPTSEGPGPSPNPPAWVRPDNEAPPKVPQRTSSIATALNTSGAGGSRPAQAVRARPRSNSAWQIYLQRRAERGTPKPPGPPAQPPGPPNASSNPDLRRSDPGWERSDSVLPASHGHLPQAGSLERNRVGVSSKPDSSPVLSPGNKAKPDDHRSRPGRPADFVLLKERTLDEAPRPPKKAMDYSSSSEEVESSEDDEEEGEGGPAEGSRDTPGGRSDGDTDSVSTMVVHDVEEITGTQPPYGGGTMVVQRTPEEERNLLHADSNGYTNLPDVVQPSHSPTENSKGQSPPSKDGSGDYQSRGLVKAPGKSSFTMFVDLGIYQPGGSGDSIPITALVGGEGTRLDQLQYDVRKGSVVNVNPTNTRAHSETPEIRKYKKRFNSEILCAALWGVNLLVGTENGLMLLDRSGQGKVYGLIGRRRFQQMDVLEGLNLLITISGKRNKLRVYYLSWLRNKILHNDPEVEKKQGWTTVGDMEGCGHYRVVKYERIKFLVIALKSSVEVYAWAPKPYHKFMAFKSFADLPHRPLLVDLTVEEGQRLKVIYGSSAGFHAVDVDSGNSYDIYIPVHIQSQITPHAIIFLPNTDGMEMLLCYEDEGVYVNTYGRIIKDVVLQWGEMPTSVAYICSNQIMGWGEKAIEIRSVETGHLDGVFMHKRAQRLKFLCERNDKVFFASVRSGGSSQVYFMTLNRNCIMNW
# Dual specificity mitogen-activated protein kinase kinase 1 (Homo sapiens), sequence (Q02750 whole entry): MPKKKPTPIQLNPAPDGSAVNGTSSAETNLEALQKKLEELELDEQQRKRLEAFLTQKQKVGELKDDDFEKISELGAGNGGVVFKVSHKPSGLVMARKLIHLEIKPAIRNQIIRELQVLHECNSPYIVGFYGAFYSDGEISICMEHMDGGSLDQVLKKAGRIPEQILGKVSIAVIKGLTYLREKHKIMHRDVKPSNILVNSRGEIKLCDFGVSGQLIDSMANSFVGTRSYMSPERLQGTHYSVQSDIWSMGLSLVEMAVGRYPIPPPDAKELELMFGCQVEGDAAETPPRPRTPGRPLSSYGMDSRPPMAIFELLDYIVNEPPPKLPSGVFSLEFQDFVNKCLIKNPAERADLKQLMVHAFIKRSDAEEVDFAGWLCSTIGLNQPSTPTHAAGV
SMILES,inhibition [1] [%],inhibition [2] [%],inhibition [3] [%],inhibition [4] [%],inhibition [5] [%],inhibition [6] [%],inhibition [7] [%],inhibition [8] [%],inhibition [9] [%],inhibition [10] [%]
O=C(Nc1n[nH]c2cc(-c3ccccc3)ccc12)C1CC1,74.2,4.67,3.62,21.4,64.5,4.78,6.38,5.18,6.35,-2.61
O=C(Nc1ccc(Oc2ccc3[nH]c(NC(=O)c4ccccc4)nc3c2)cc1)Nc1cc(C(F)(F)F)ccc1F,5.89,2.91,2.61,3.26,4.54,5.74,10.6,5.74,8.42,0.36
COc1ccc2cc(-c3c(-c4ccncc4)nc(-c4ccc([S+](C)[O-])cc4C)n3C)ccc2c1 (stereo not given),17.7,-0.9,-1.09,0.1,12.5,-2.13,7.66,-0.9,17.3,0.68
CN1CCN(CCCNc2nc3ccc(Oc4ccc(NC(=O)Nc5cc(C(F)(F)F)ccc5F)cc4)cc3[nH]2)CC1,2.12,2.3,1.94,1.67,1.26,3.59,3.57,2.61,3.55,1.41
Fc1ccc(-c2ncn(C3CCNCC3)c2-c2ccnc(Oc3ccc4c(c3)OCO4)n2)cc1,7.72,4.99,8.82,5.95,12,4.76,8.51,6.72,10.8,-1.94
O=C(Nc1n[nH]c2nc(-c3ccco3)ccc12)C1CC1,32.1,-0.04,0.75,3.07,18.1,1.17,1.95,0,-0.23,0.08
Cc1ccc(NC(=O)c2ccoc2)cc1-c1ccc(C(=O)NCC2CC2)cc1,1.38,2.89,2.27,2.91,1.4,4.29,2.08,4.78,4.5,-1.09
CCC(=O)Nc1ccc(C)c(-c2ccc(C(=O)NCC3CC3)cc2)c1,5.43,3.72,2.87,7.03,5.64,2.76,3.12,3.02,2.84,-1.82
CNC(=O)c1cncc(/C=C/c2c(C)cccc2C)c1,7.57,-0.07,0.41,1.75,3.59,2.23,3.51,2.27,2.73,0.91
Fc1ccc(-c2ncn(CCCN3CCOCC3)c2-c2ccncc2)cc1,5.83,-0.25,0.32,1.73,2.89,1.3,4.22,-0.13,2.5,0.94
COc1cc2ncn(-c3cc(OCCc4ccccc4)c(C(N)=O)s3)c2cc1OC,26.2,3.24,2.39,5.52,18.8,2.99,13.6,2.95,11,-1.7
NC(=O)c1cc(-c2ccc(F)cc2)cc(-c2ccncc2)c1N,9.21,5.61,3.83,4.49,10,3.76,5.59,4.31,5.48,-2.72
NC(=O)c1ccc(Oc2nccc(-c3c(-c4ccc(F)cc4)ncn3C3CCNCC3)n2)cc1,3.93,4.51,4.62,6.11,6.81,4.07,4.99,8.2,7.98,-1.23
COc1ccc2cc(-c3c(-c4ccncc4)nc(-c4ccc(S(C)(=O)=O)cc4C)n3C)ccc2c1,14.8,6.08,4.97,6.31,13.9,2.82,8.72,4.72,12.6,-0.63
COc1cc2ncn(-c3cc(OCc4cccs4)c(C(N)=O)s3)c2cc1OC,67.2,3.5,2.83,18,63.5,20.6,65.5,19.5,62.6,2.25
c1ccc(Oc2ccc(Nc3ncc(-c4ccccc4)o3)cc2)cc1,6.86,0.88,1.76,3.49,7.84,1.03,1.83,0.33,0.37,-1.17
CS(=O)(=O)CCNCc1ccc(-c2ccc3ncnc(Nc4ccc(OCc5ccccc5)c(Br)c4)c3c2)o1,6.29,1.96,1.78,4.51,5.24,2.67,2.76,4.32,5.08,-0.82
C/C(Nc1ccc(S(N)(=O)=O)cc1)=C1/C(=O)Nc2ccccc21,88.3,-1.13,0.96,34.1,85.3,10.2,55.3,3.63,42.3,-1.9
COc1cc(N2CCN(C(C)C)CC2)ccc1Nc1nc(Nc2ccc(F)cc2C(=O)NC[C@@H](O)CO)c2cc[nH]c2n1,13.6,6.5,5.77,7.5,12,4.86,6.99,6.36,7.9,-1.23

SMILES,inhibition [1] [%],inhibition [2] [%],inhibition [3] [%],inhibition [4] [%],inhibition [5] [%],inhibition [6] [%],inhibition [7] [%],inhibition [8] [%],inhibition [9] [%],inhibition [10] [%]
CN(C)CCCNc1nccc(-c2c(-c3ccc(F)cc3)nn3cc(C(F)(F)F)ccc23)n1,10.6,1.86,2.52,5.22,7.76,2.92,4.75,3.38,3.61,-0.11
O=C1NC(=O)C(c2cccc(Cl)c2)=C1Nc1ccc(Cl)c(C(=O)O)c1,8.37,5.3,2.84,4.74,7.9,5.13,7.28,6.05,9.28,0.55
CN(c1ccc(NC(=O)Nc2c(Cl)cccc2Cl)cc1)c1ccnc(Nc2cccc(CS(C)(=O)=O)c2)n1,73.4,5.73,5.34,21.2,64.5,8.06,17.4,8.37,11.5,0.39
CCc1ccc(Oc2nccc(-c3c(-c4ccc(F)cc4)ncn3C3CCNCC3)n2)cc1,11.4,3.92,8.98,4.83,12.1,3.84,5.43,5.44,5.88,0.4
CN(C)c1ccc2c(c1)/C(=C/Nc1ccc(S(N)(=O)=O)cc1)C(=O)N2,70,2.52,6.25,18.1,63.6,44.2,71.7,32.3,68,0.49
Cc1nnc(-c2ccc(C)c(-c3ccc(C(=O)NCc4ccc(Cl)cc4)cc3)c2)o1,5.28,6.35,4.13,5.42,5.04,3.28,4.86,4.12,5.51,-1.19
COc1cc(Nc2ncc3c(C)nc(-c4cccc(Oc5ccccc5)c4)n3n2)cc(OC)c1OC,5.36,2.88,9.12,1.96,2.84,5.41,6.48,5.14,4.82,-0.33
Nc1nccc(-c2c(-c3ccc(F)cc3)ncn2C2CCC(O)CC2)n1 (stereo not given),72.8,-3.17,-3.2,6.81,62.4,0.86,22,-0.05,14.6,0.75
COC(=O)Nc1nc2ccc(Sc3ccc(NC(=O)Nc4cc(C(F)(F)F)ccc4F)cc3)cc2[nH]1,7.12,-0.42,0.12,0.07,0.67,2.61,3.26,2.16,1.83,1.18
C[C@@H](Oc1cc(-n2cnc3ccc(OCC4CCN(C)CC4)cc32)sc1C(N)=O)c1ccccc1Cl,11.6,6.35,5.61,6.3,10.1,14.8,56.7,11.7,39.7,-8.39
Fc1ccc(-c2c(-c3ccncc3)nc3n2CCS3)cc1,10.8,3.75,4.29,4.97,9.56,1.09,2.38,1.69,3.46,-0.47
NS(=O)(=O)c1ccc(N/N=C2\C(=O)Nc3ccc(C(=O)NCCCn4ccnc4)cc32)cc1,52.1,10.7,38,9.83,41.5,28.6,75.5,22.2,70,-0.28
NC(=O)c1cc(-c2ccncc2)cc(-c2ccccc2)c1N,32.3,6.3,5.89,11.2,26.1,3.19,6.8,3.96,3.58,-0.07
COc1ccc2ncn(-c3cc(O[C@H](C)c4ccccc4Cl)c(C(N)=O)s3)c2c1,5.82,2.51,2.76,5.84,5.42,3.89,13,6.32,13.2,-2.67
COc1cc2ncn(-c3cc(OCc4ccccc4C(F)(F)F)c(C(C)=O)s3)c2cc1OC,8.16,3.88,3.7,5,8.55,3.51,3.86,3.42,7.42,-0.47
Cc1ccc(C(=O)NC2CCC2)cc1-c1ccc(C(=O)NCC2CC2)cc1,3.8,2.81,2.71,5.5,4.67,3.29,1.77,1.04,1.53,-3.48
CCS(=O)(=O)c1ccc(OC)c(Nc2ncc(-c3ccccc3Cl)o2)c1,24.2,-0.28,0.4,4.25,22.4,1.96,5.89,1.11,2.6,1.19
NS(=O)(=O)c1ccc(Nc2cc(-c3ccc(O)c(F)c3)n[nH]2)cc1,76.2,-2.69,-3.65,11.6,65.7,-1.34,12.6,-1.84,9.64,0.95
N#Cc1ccc(Oc2nccc(-c3c(-c4ccc(F)cc4)ncn3C3CCNCC3)n2)cc1,5.64,4.35,3.84,6.9,7.67,3.35,4.07,5.75,4.78,-1.67
